# The supplement of paper PMC8728848
# About 410 targets per protein were measured; listed, in parts, are those with the strongest signals and a random draw of the rest.
# B1: MCL (Mus musculus), Q9Z2H6 (protein)
# chain: MWLEESQMKSKGTRHPQLIPCVFAVVSISFLSACFISTCLVTHHYFLRWTRGSVVKLSDYHTRVTCIREEPQPGATGGTWTCCPVSWRAFQSNCYFPLNDNQTWHESERNCSGMSSHLVTINTEAEQNFVTQLLDKRFSYFLGLADENVEGQWQWVDKTPFNPHTVFWEKGESNDFMEEDCVVLVHVHEKWVWNDFPCHFEVRRICKLPGITFNWKPSK
# What was measured:
# Assay in all cases: glycan array binding signal (z-score within array); higher = stronger binding
# Conditions in all cases: glycan notation: IUPAC condensed, linker removed
# [1] = molecular target: Fuc(a1-2)[Gal(a1-3)]Gal(b1-4)Glc
# Procedure, shortened: (§1)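 Glycan array data were curated from 3228 arrays in the Consortium for Functional Glycomics database and kept only where the protein sequence was available. Glycan names were converted to IUPAC-condensed notation, and columns mapping to the same glycan were averaged. The binding signal is a within-array Z-score, averaged across arrays of the same protein sequence at different concentrations or buffers and across linkers. Negative Z-scores can be read as non-binding.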
# [2] = molecular target: Fuc(a1-2)[Gal(a1-3)]Gal(b1-4)[Fuc(a1-3)]GlcNAc
# Procedure, shortened: as §1
# [3] = molecular target: Fuc(a1-2)[GalNAc(a1-3)]Gal
# Procedure, shortened: as §1
# [4] = molecular target: Fuc(a1-2)[GalNAc(a1-3)]Gal(b1-3)GlcNAc
# Procedure, shortened: as §1
# [5] = molecular target: Fuc(a1-3)[Gal(b1-4)]GlcNAc(b1-2)Man(a1-6)[Gal(b1-4)GlcNAc(b1-2)Man(a1-3)]Man(b1-4)GlcNAc(b1-4)GlcNAc
# Procedure, shortened: as §1
# [6] = molecular target: Fuc(a1-3)[Gal(b1-4)]GlcNAc(b1-3)Gal(b1-3)[Fuc(a1-4)]GlcNAc
# Procedure, shortened: as §1
# [7] = molecular target: Fuc(a1-3)[Gal(b1-4)]GlcNAc6S
# Procedure, shortened: as §1
# Fuc(b1-3)GlcNAc = molecular target: Fuc(b1-3)GlcNAc
# Procedure, shortened: as §1
# Gal(a1-3)Gal(b1-3)GlcNAc = molecular target: Gal(a1-3)Gal(b1-3)GlcNAc
# Procedure, shortened: as §1
# Gal(a1-3)Gal(b1-4)GlcNAc = molecular target: Gal(a1-3)Gal(b1-4)GlcNAc
# Procedure, shortened: as §1
# Gal(b1-2)Gal = molecular target: Gal(b1-2)Gal
# Procedure, shortened: as §1
# Gal(b1-3)Gal = molecular target: Gal(b1-3)Gal
# Procedure, shortened: as §1
# Gal(b1-3)GlcNAc = molecular target: Gal(b1-3)GlcNAc
# Procedure, shortened: as §1
# [8] = molecular target: Gal(b1-3)GlcNAc(b1-2)Man(a1-3)[Gal(b1-3)GlcNAc(b1-2)Man(a1-6)]Man(b1-4)GlcNAc(b1-4)GlcNAc
# Procedure, shortened: as §1
# [9] = molecular target: Gal(b1-4)GlcNAc(b1-3)Gal(b1-4)Glc
# Procedure, shortened: as §1
# [10] = molecular target: Gal3S(b1-3)[Fuc(a1-4)]GlcNAc
# Procedure, shortened: as §1
# Gal6S(b1-4)Glc = molecular target: Gal6S(b1-4)Glc
# Procedure, shortened: as §1
# GalNAc(a1-3)GalNAc = molecular target: GalNAc(a1-3)GalNAc
# Procedure, shortened: as §1
# GlcNAc(b1-3)GalNAc = molecular target: GlcNAc(b1-3)GalNAc
# Procedure, shortened: as §1
# [11] = molecular target: GlcNAc(b1-3)[GlcNAc(b1-6)]Gal(b1-4)GlcNAc
# Procedure, shortened: as §1
# [12] = molecular target: GlcNAc(b1-6)Gal(b1-4)GlcNAc
# Procedure, shortened: as §1
# [13] = molecular target: Neu5Ac(a2-3)Gal(b1-3)GalNAc(b1-3)Gal(b1-4)GlcNAc
# Procedure, shortened: as §1
# [14] = molecular target: Neu5Ac(a2-3)Gal(b1-3)GlcNAc
# Procedure, shortened: as §1
# [15] = molecular target: Neu5Ac(a2-3)Gal(b1-3)GlcNAc(b1-3)Gal(b1-3)GlcNAc
# Procedure, shortened: as §1
# [16] = molecular target: Neu5Ac(a2-3)Gal(b1-3)[Fuc(a1-4)]GlcNAc(b1-3)Gal(b1-4)[Fuc(a1-3)]GlcNAc
# Procedure, shortened: as §1
# [17] = molecular target: Neu5Ac(a2-3)Gal(b1-3)[Neu5Ac(a2-3)Gal(b1-4)]GlcNAc
# Procedure, shortened: as §1
# [18] = molecular target: Neu5Ac(a2-3)Gal(b1-3)[Neu5Ac(a2-6)]GalNAc
# Procedure, shortened: as §1
# [19] = molecular target: Neu5Ac(a2-3)Gal(b1-4)GlcNAc6S
# Procedure, shortened: as §1
# [20] = molecular target: Neu5Ac(a2-3)Gal(b1-4)[Fuc(a1-3)]GlcNAc(b1-3)Gal
# Procedure, shortened: as §1
# [21] = molecular target: Neu5Ac(a2-3)Gal(b1-4)[Fuc(a1-3)]GlcNAc6S
# Procedure, shortened: as §1
# [22] = molecular target: Neu5Ac(a2-3)GalNAc(b1-4)GlcNAc
# Procedure, shortened: as §1
# [23] = molecular target: Neu5Ac(a2-6)Gal(b1-4)GlcNAc(b1-2)Man(a1-3)[GlcNAc(b1-2)Man(b1-4)GlcNAc(b1-2)Man(a1-6)]Man(b1-4)GlcNAc(b1-4)GlcNAc
# Procedure, shortened: as §1
# [24] = molecular target: Neu5Ac(a2-6)GalNAc(b1-4)GlcNAc
# Procedure, shortened: as §1
# [25] = molecular target: Neu5Gc(a2-3)Gal(b1-3)[Fuc(a1-4)]GlcNAc
# Procedure, shortened: as §1
# [26] = molecular target: Neu5Gc(b2-6)Gal(b1-4)GlcNAc
# Procedure, shortened: as §1
binder,measurement,setting,value
B1,glycan array binding signal (z-score),[1],-0.321
same,glycan array binding signal (z-score),[2],0.241
same,glycan array binding signal (z-score),[3],-0.254
same,glycan array binding signal (z-score),[4],0.999
same,glycan array binding signal (z-score),[5],5.26
same,glycan array binding signal (z-score),[6],0.601
same,glycan array binding signal (z-score),[7],-0.78
same,glycan array binding signal (z-score),Fuc(b1-3)GlcNAc,-0.475
same,glycan array binding signal (z-score),Gal(a1-3)Gal(b1-3)GlcNAc,2.63
same,glycan array binding signal (z-score),Gal(a1-3)Gal(b1-4)GlcNAc,3.06
same,glycan array binding signal (z-score),Gal(b1-2)Gal,-0.362
same,glycan array binding signal (z-score),Gal(b1-3)Gal,-0.472
same,glycan array binding signal (z-score),Gal(b1-3)GlcNAc,0.168
same,glycan array binding signal (z-score),[8],-0.92
same,glycan array binding signal (z-score),[9],0.482
same,glycan array binding signal (z-score),[10],0.263
same,glycan array binding signal (z-score),Gal6S(b1-4)Glc,0.143
same,glycan array binding signal (z-score),GalNAc(a1-3)GalNAc,-0.708
same,glycan array binding signal (z-score),GlcNAc(b1-3)GalNAc,0.005
same,glycan array binding signal (z-score),[11],-0.357
same,glycan array binding signal (z-score),[12],-0.735
same,glycan array binding signal (z-score),[13],-0.471
same,glycan array binding signal (z-score),[14],0.527
same,glycan array binding signal (z-score),[15],0.595
same,glycan array binding signal (z-score),[16],-0.245
same,glycan array binding signal (z-score),[17],2.08
same,glycan array binding signal (z-score),[18],0.696
same,glycan array binding signal (z-score),[19],-0.011
same,glycan array binding signal (z-score),[20],-0.251
same,glycan array binding signal (z-score),[21],0.138
same,glycan array binding signal (z-score),[22],-1.14
same,glycan array binding signal (z-score),[23],2.17
same,glycan array binding signal (z-score),[24],-0.814
same,glycan array binding signal (z-score),[25],-0.827
same,glycan array binding signal (z-score),[26],0.767
